Six1-Eya2 inh: Six1/Eya2 interaction inhibition. AlphaScreen GST-Six1/His-Eya2 binding, biochemical; active compounds read low. activity change, % (test concentration not listed). 360,000 tested, 0.56% active. AID 651725; in the data active means activity change below about -65%; inconclusive means mostly about -30% to -63%
Target sequence (O00167 whole entry, looked up): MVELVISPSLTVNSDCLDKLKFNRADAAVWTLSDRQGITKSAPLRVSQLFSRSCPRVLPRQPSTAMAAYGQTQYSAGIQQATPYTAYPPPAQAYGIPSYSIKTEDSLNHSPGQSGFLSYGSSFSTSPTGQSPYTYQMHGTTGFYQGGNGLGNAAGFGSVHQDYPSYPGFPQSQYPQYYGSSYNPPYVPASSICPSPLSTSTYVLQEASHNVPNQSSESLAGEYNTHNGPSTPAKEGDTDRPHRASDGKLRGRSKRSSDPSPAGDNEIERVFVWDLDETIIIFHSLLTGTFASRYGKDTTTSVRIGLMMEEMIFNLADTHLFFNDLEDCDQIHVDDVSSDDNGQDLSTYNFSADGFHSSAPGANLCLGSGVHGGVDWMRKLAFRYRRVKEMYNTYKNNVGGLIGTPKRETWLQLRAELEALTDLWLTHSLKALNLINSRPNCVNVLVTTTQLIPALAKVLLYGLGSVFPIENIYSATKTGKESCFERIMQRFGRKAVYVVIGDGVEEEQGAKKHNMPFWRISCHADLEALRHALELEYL
Target sequence (Q15475 whole entry, looked up): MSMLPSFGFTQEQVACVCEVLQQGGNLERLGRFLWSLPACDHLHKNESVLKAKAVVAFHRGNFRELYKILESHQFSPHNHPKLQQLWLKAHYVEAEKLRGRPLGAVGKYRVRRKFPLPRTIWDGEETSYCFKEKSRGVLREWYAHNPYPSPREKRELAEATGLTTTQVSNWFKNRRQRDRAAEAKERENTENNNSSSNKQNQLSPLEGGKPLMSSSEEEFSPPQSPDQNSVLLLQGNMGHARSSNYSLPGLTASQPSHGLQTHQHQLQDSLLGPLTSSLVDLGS
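Six1/Eya2 binding was read as AlphaScreen signal after compounds were pinned into GST-Six1 plus His-tagged Eya2 (5X stock 250/500 nM) in pH 8.0 Tris/NaCl/TCEP buffer, beads added, then incubated 1 h, 37 C, dark.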
TDP1 inh: inhibitors of human tyrosyl-DNA phosphodiesterase TDP1; AID 485290; recombinant TDP1, AlphaScreen DNA substrate cleavage; 350,000 tested, 0.28% active; Potency, µM (top dose mostly 130 µM), without a hit: at the top dose activity change, negative = inhibition, usual class: inhibitors; further: potency means the concentration at half of the fitted maximal effect; nearly all actives have a fitted effect of over 40% in size
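Tdp1 1 nM final; 15 min RT w/ cpd; substrate 15 nM, 5 min; beads 10 ug/ml, 10 min; AlphaScreen read. Neg ctrl: no enzyme.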
DT40 TDP1 no CPT: qHTS for Inhibitors of human tyrosyl-DNA phosphodiesterase 1 (TDP1): qHTS in cells in absence of CPT. DT40 Tdp1-/- hTDP1 cells, no CPT, ATP luminescence, 48 h. Potency, µM (doses to about 46.2 µM), without a hit: top-dose activity change, negative = growth inhibition, usual class: inhibitors. 420,000 tested, 15% active; further: potency means the concentration at half of the fitted maximal effect; nearly all actives have a fitted effect of over 55% in size
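Stably hTDP1-transfected Tdp1-null chicken DT40 cells were treated with library compounds minus camptothecin and grown for at least 48 hr at 37 °C, after which cellular ATP was quantified by luminescence.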
CtBP-E1A inh: blocks the CtBP interaction with E1A; 340,000 tested, 0.49% active; AlphaScreen GST-E1A/His-CtBP binding, 1536-well; active compounds read low; activity change, % (concentration not given with the values); in the data active means activity change below about -65%; inconclusive means mostly about -30% to -63%
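GST-E1A and His-tagged CtBP (125 nM each as 5X stock) were preincubated with pin-transferred compound for 2 h at 37 °C in the dark, then glutathione donor and nickel acceptor beads were added for 1 h before AlphaScreen reading.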
TDP1 cell CPT: DT40-hTDP1 cell growth loss with CPT. chicken DT40 Tdp1-/-;hTDP1 cells + 20 nM CPT, ATP luminescence, 48 h. Potency, µM (series often up to 46.2 µM), for the others: top-dose activity change, negative = growth inhibition, usual class: inhibitors. 420,000 tested, 12% active; further: potency means the concentration at half of the fitted maximal effect; nearly all actives have a fitted effect of over 55% in size
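Chicken DT40 Tdp1-/- cells stably complemented with human TDP1 were seeded at 400 cells/well in medium containing 20 nM camptothecin, exposed to pin-transferred compounds, and grown at 37 °C for at least 48 hr. Viability was read as ATP luminescence.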
IL-1B inflam inh: inflammasome signaling inhibition, IL-1 beta readout; THP-1 LPS/ATP IL-1B secretion, AlphaLISA, 16 h; active compounds read low; activity change, % at 57.5 µM; 360,000 tested, 4.7% active; in the data active means activity change below about -50%; inconclusive means mostly about -30% to -49%
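Secreted IL-1B measured by AlphaLISA bead assay after 16 h compound exposure of THP-1 cells; compounds (final up to 57.5 uM) added 1 h before LPS (250 ng/mL) and ATP (1.25 mM) stimulation; lower signal means less secretion.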
Starred values were filed as active, the others as inactive; ? = inconclusive; / = not tested or not shown; [ ] = remark or other dose. Sampled rows, rich in hits. Any-hit rate of the full collection: about 18%. Unless noted, the call rests on the fitted dose curve; in most records, active means well fitted curve in the direction sought with a large enough effect; inconclusive means small, poorly fitted or top-dose-only effect, or another doubt; inactive means no such curve, though single readings can be large; an effect the other way counts as inactive or inconclusive. On the % scale 0 is the no-effect control and ±100 the full control effect.

SMILES	Six1-Eya2 inh	TDP1 inh	DT40 TDP1 no CPT	CtBP-E1A inh	TDP1 cell CPT	IL-1B inflam inh
O=C(c1ccc(NS(=O)(=O)c2ccccc2)cc1)N1CCN(Cc2ccc3c(c2)OCO3)CC1	1.2	3.1%	?	-5.8	?	-8.7
CCOc1ccccc1/C=N/NC(=O)CSc1n[nH]c(=O)[nH]c1=O	-5.2	-4.3%	0.9%	/	-12.1%	-9.1
C#Cc1ccc(NC(=O)C2(C)CCN2C(=O)CC(c2ccccc2)c2ccccc2)cc1 (stereo not given)	2.1	/	?	0.0	16.4µM*	8.4
O=C(CSC1CCCCC1)N1CCN(c2ccccc2)CC1	-0.9	1.0%	-23.1%	-5.0	-16.5%	-6.9
COc1ccccc1CNC(=O)C(=O)NCC(c1cccs1)S(=O)(=O)c1ccccc1 (stereo not given)	/	-5.2%	16.4µM*	/	?	/
COc1ccc(C(CNC(=O)c2cc(S(=O)(=O)Nc3cccc(C)c3)ccc2C)N2CCOCC2)cc1 (stereo not given)	1.8	/	?	0.0	?	?
CN(C)c1ccc(CNc2ccc3c(c2)ncn3C)cc1	-4.6	12.4%	23.1µM*	-5.2	14.6µM*	-58.6*
CC(=O)c1cc(NC(=O)c2ccc(C)cc2)c(=O)oc1/C=C/N(C)C	9.5	-3.2%	-24.2%	18.6	-14.6%	-0.2
O=C(O)Cn1nc(-c2ccc(F)cc2)oc1=O	4.1	2.9%	?	0.9	16.4µM*	3.9
O=S1(=O)CCOC[C@H](Cc2ccccc2)N1Cc1ccccc1	2.6	/	-23.9%	5.5	-11.2%	-9.6
COc1ccccc1NC(=O)CSC1=Nc2ccccc2C2=NC(CC(=O)NCc3ccc4c(c3)OCO4)C(=O)N12 (stereo not given)	/	1.5%	?	/	?	/
CSCCC(=O)NC1CC(C)(C)Cc2c1cnn2-c1ccccc1C (stereo not given)	17.9	/	-12.3%	2.6	?	1.4
O=c1c2ccccc2cnn1-c1nc2ccccc2[nH]1	0.9	-2.6%	3.66µM*	2.7	4.11µM*	26.8
O=C(NCc1cccnc1)C(=O)NCC(c1cccnc1)N1CCN(c2ccccc2F)CC1 (stereo not given)	/	-1.3%	?	/	?	/
CCNC(=O)C1(C)CCCN1Cc1cccc(C(F)(F)F)c1 (stereo not given)	2.7	/	18.4µM*	10.8	18.4µM*	31.3
COc1ccc(-c2sc(Nc3ccccc3)n[n+]2-c2ccc(F)cc2)c(OC)c1OC	1.3	/	13µM*	6.1	?	-13.4
N/C(=N\OC(=O)c1ccc2c(c1)OCO2)c1ccncc1	-7.0	/	4.6%	-2.6	2.8%	-53.5*
C/C=C(\C)C(=O)OC(C)(C)[C@H]1Cc2cc3ccc(=O)oc3cc2O1	-11.2	/	?	23.1	23.1µM*	-21.9
c1nc(NC2CCCCC2)c2[nH]cnc2n1	1.5	9.1%	12.0%	6.4	-6.1%	-1.8
CN(C)c1ccc(/C=C/c2ccnc3ccc(Br)cc23)cc1	/	/	5.62µM*	/	5.62µM*	/
CNc1nc(OCCNC(=O)Nc2ccccc2)nc(N2CCOCC2)n1	2.5	-5.0%	-18.7%	4.7	-15.6%	-5.2
COc1ccc(-n2cccc2/C=C/[N+](=O)[O-])cc1	-16.7	10.5%	3.26µM*	-6.5	2.31µM*	-103.1*
CNS(=O)(=O)c1cccc(C(=O)OCC(=O)c2c(N)n(C)c(=O)n(C)c2=O)c1	-16.5	-14.3%	?	-5.8	-7.1%	15.5
NNc1nc(-c2ccccc2Cl)c2cc(Br)ccc2n1	13.4	/	5.17µM*	/	20.6µM*	14.6
COCCNc1nc2c(c(=O)n(Cc3cccc(Cl)c3)c(=O)n2C)n1C	-0.1	/	?	2.9	?	37.3
